In PubChem BioAssay AID1159580 (chemical genetic matrix, 2015):
Values joined by “and” are separate entries in the source; they are usually repeats but may differ in a detail not shown here. Equal values may be shown once. Screen size: about 5,500 compounds; about 2,000 (36%) were called active. Not shown: some 18% with an inconclusive outcome. Cut-off read from the data, not from the text of the source: active = normalized growth mostly below about 0.91 (no sharp cut-off); inconclusive = no clear call, values can overlap the other calls; inactive = mostly above about 0.92. This is one part of the list.

Experiment: chemical genetic growth profiling, strain panel (AID 1159580);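 note: tested at 20 µM; growth read once vehicle control cultures reached saturation at 30 °C; 1 = growth at the plate median or of vehicle wells; lower values mean less growth of the strain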
Details: S. cerevisiae deletion strains, growth OD

Measured: normalized growth

C[C@]12CCC3c4ccc(OS(=O)(=O)O)cc4CCC3C1CC[C@H]2O (some centres undefined)
inactive: locus YAL013W, strain DEP1, stronger effect = lower value 0.998 | locus YAL021C, strain ccr4, stronger effect = lower value 0.986 | locus YAL026C, strain drs2, stronger effect = lower value 0.973 | locus YAL030W, strain snc1, stronger effect = lower value 1 | locus YBL061C, strain skt5, stronger effect = lower value 0.969 | locus YBR009C, strain hhf1, stronger effect = lower value 1.04 | locus YBR021W, strain FUR4, stronger effect = lower value 0.983 | locus YBR023C, strain chs3, stronger effect = lower value 0.966 | locus YBR171W, strain sec66, stronger effect = lower value 0.983 | locus YBR229C, strain ROT2, stronger effect = lower value 0.988 | locus YBR231C, strain swc5, stronger effect = lower value 0.993 | locus YBR279W, strain paf1, stronger effect = lower value 0.978 | locus YCL011C, strain gbp2, stronger effect = lower value 0.961 | locus YCL016C, strain dcc1, stronger effect = lower value 0.948 | locus YCL029C, strain bik1, stronger effect = lower value 0.99 | locus YCL061C, strain MRC1, stronger effect = lower value 0.975 | locus YCL069W, strain vba3, stronger effect = lower value 0.985 | locus YCR088W, strain abp1, stronger effect = lower value 0.983 | locus YDL005C, strain med2, stronger effect = lower value 0.984 | locus YDL035C, strain GPR1, stronger effect = lower value 0.991 | locus YDL040C, strain nat1, stronger effect = lower value 0.985 | locus YDL074C, strain BRE1, stronger effect = lower value 1.02 | locus YDL101C, strain DUN1, stronger effect = lower value 0.996 | locus YDL134C, strain PPH21, stronger effect = lower value 0.978 | locus YDL185W, strain tfp1, stronger effect = lower value 0.99 | locus YDL192W, strain arf1, stronger effect = lower value 0.987 | locus YDR001C, strain nth1, stronger effect = lower value 0.974 | locus YDR069C, strain doa4, stronger effect = lower value 0.981 | locus YDR101C, strain arx1, stronger effect = lower value 0.988 | locus YDR137W, strain rgp1, stronger effect = lower value 0.955 | locus YDR150W, strain NUM1, stronger effect = lower value 0.997 | locus YDR159W, strain sac3, stronger effect = lower value 0.984 | locus YDR162C, strain NBP2, stronger effect = lower value 0.986 | locus YDR195W, strain ref2 0.97 | locus YDR297W, strain sur2, stronger effect = lower value 0.986 | locus YDR318W, strain mcm21, stronger effect = lower value 0.986 | locus YDR334W, strain swr1, stronger effect = lower value 0.968 | locus YDR335W, strain msn5, stronger effect = lower value 0.968 | locus YDR388W, stronger effect = lower value 0.986 | locus YDR392W, strain spt3, stronger effect = lower value 0.907 | locus YDR502C, strain sam2, stronger effect = lower value 0.986 | locus YEL003W, strain gim4, stronger effect = lower value 1 | locus YEL037C, strain rad23, stronger effect = lower value 0.989 | locus YEL061C, strain CIN8 (second series), stronger effect = lower value 0.981 | locus YEL061C, strain CIN8, stronger effect = lower value 0.996 | locus YER015W, strain faa2, stronger effect = lower value 0.986 | locus YER016W, strain bim1, stronger effect = lower value 0.942 | locus YER110C, stronger effect = lower value 0.978 | locus YER111C, strain swi4, stronger effect = lower value 0.965 | locus YER155C, strain BEM2 (second series), stronger effect = lower value 1 | locus YER155C, strain BEM2, stronger effect = lower value 0.994 | locus YER167W, strain BCK2, stronger effect = lower value 0.987 | locus YFR010W, strain ubp6, stronger effect = lower value 0.998 | locus YGL078C, strain dbp3, stronger effect = lower value 0.986 | locus YGL086W, strain mad1, stronger effect = lower value 0.988 | locus YGL167C, strain pmr1, stronger effect = lower value 0.973 | locus YGL173C, strain kem1, stronger effect = lower value 0.999 | locus YGL227W, strain vid30, stronger effect = lower value 0.981 | locus YGL240W, strain doc1, stronger effect = lower value 1.01 | locus YGL248W, strain PDE1, stronger effect = lower value 0.997 | locus YGL253W, strain hxk2, stronger effect = lower value 0.953 | locus YGR078C, strain PAC10, stronger effect = lower value 1.01 | locus YGR135W, strain pre9, stronger effect = lower value 0.96 | locus YGR229C, strain SMI1, stronger effect = lower value 1.01 | locus YGR252W, strain gcn5, stronger effect = lower value 0.997 | locus YHR013C, strain ard1, stronger effect = lower value 0.92 | locus YHR027C, strain rpn1, stronger effect = lower value 0.965 | locus YHR030C, strain SLT2, stronger effect = lower value 0.99 and 0.957 | locus YHR079C, strain IRE1 (second series), stronger effect = lower value 0.986 | locus YHR079C, strain IRE1, stronger effect = lower value 0.959 | locus YHR094C, strain hxt1, stronger effect = lower value 0.987 | locus YHR129C, strain ARP1, stronger effect = lower value 0.988 | locus YHR142W, strain chs7, stronger effect = lower value 0.951 | locus YHR200W, strain rpn10, stronger effect = lower value 0.987 | locus YIL066C, strain RNR3, stronger effect = lower value 0.984 | locus YIL073C, strain SPO22, stronger effect = lower value 0.954 | locus YIL125W, strain kgd1, stronger effect = lower value 0.988 | locus YIR030C, strain dcg1, stronger effect = lower value 0.992 | locus YJL092W, strain hpr5, stronger effect = lower value 0.978 | locus YJL095W, strain BCK1 (second series), stronger effect = lower value 0.969 | locus YJL095W, strain BCK1, stronger effect = lower value 1.02 and 0.969 | locus YJL115W, strain asf1, stronger effect = lower value 0.947 | locus YJL129C, strain trk1, stronger effect = lower value 0.911 | locus YJL134W, strain LCB3, stronger effect = lower value 0.993 | locus YJL154C, strain vps35, stronger effect = lower value 0.976 | locus YJL164C, strain tpk1, stronger effect = lower value 0.983 | locus YJL166W, strain qcr8, stronger effect = lower value 0.998 | locus YJL168C, strain set2, stronger effect = lower value 1 | locus YJL187C, strain SWE1 (second series), stronger effect = lower value 1.01
